Shown are actives, neighbours in structure and some others; about 11% of the full set was active somewhere.
IL-1B inflam inh: blocks inflammasome-driven IL-1 beta release. THP-1 LPS/ATP IL-1B secretion, AlphaLISA, 16 h; stronger effect = lower value. actives 4.7% (n = 360,000). activity change, % at 57.5 µM; in the data active means activity change below about -50%; inconclusive means mostly about -30% to -49%; further: on the % scale 0 is the no-effect control and ±100 the full control effect
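Secreted IL-1B measured by AlphaLISA bead assay after 16 h compound exposure of THP-1 cells; compounds (final up to 57.5 uM) added 1 h before LPS (250 ng/mL) and ATP (1.25 mM) stimulation; lower signal means less secretion.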
SW480 rerep: induces DNA re-replication in SW480 colon adenocarcinoma cells. Potency, µM (titrated, usually from 46.1 µM), for inactives: at the highest dose re-replication activation, most hits filed as activators. AID 624297. SW480 DNA re-replication, Hoechst DNA content imaging, 48 h. actives 1.8% (n = 340,000); further: potency means the concentration at half of the fitted maximal effect; % of control where 0% means no effect; nearly all actives have a fitted effect of over 55% in size
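Readout is total intensity of Hoechst-stained nuclei, excited at 405 nm and collected at 500-530 nm. Compound treatment lasted 48 hr at 37 C in 5% CO2 before staining.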
MCF10A rerep: DNA re-replication induction in MCF 10a cells; MCF 10A DNA re-replication, Hoechst nuclear intensity, 48 h; Potency, µM (top dose mostly 46.1 µM), without a hit: top-dose activity, positive = re-replication, actives largely listed as activators; actives 2.9% (n = 350,000); AID 624296; further: potency means the concentration at half of the fitted maximal effect; % of control where 0% means no effect; nearly all actives have a fitted effect of over 50% in size
Gal4-VP16 FLuc: inhibits Gal4-VP16 luciferase reporter, ROR gamma counter-screen; Drosophila S2 Gal4-VP16 UAS-luciferase, luminescence, 20 h; Potency, µM (titrated, usually from 53.6 µM), without a hit: at the highest dose activity, negative = inhibition, actives largely listed as inhibitors; actives 3.5% (n = 310,000); AID 2546;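 further: Gal4-VP16 expression switched on by copper sulfate through the metallothionein promoter; potency means the concentration at half of the fitted maximal effect; on the % scale 0 is the no-effect control and ±100 the full control effect; nearly all actives have a fitted effect of over 50% in size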
RORgamma inh: inhibitors of mouse ROR gamma transcriptional activity | P51450 | Drosophila S2 Gal4-RORgamma UAS-luciferase reporter, 20 h | Potency, µM (doses to about 53.6 µM), without a hit: at the top dose activity change, negative = inhibition, hits mostly inhibitors | actives 5.4% (n = 310,000) | AID 2551; further: potency means the concentration at half of the fitted maximal effect; on the % scale 0 is the no-effect control and ±100 the full control effect; nearly all actives have a fitted effect of over 60% in size
Target sequence (P51450 whole entry, looked up, the tested form may be a part): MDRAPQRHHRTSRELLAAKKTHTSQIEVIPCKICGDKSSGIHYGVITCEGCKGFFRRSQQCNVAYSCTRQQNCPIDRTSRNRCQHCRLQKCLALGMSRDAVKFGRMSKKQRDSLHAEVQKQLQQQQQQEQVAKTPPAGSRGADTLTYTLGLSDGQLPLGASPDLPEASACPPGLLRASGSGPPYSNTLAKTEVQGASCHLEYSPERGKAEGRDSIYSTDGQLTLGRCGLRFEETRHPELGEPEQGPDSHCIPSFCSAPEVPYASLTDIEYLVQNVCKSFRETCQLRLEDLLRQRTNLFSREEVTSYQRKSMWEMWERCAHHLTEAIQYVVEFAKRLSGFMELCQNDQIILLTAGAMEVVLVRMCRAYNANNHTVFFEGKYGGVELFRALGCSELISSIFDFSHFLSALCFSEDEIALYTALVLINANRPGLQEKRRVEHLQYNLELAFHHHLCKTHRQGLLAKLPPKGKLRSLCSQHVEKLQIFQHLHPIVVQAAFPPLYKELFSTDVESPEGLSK
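Stable Schneider cell line, Gal4 DNA-binding domain fused to ROR gamma, UAS-luciferase. Cmpd 1 hr RT → CuSO4 700 uM final → 20 hr RT → luciferase reagent 10 min → luminescence.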
* = called active by the depositor; u = inconclusive; x = no result given; [ ] = remark or other dose. Unless noted, the call rests on the fitted dose curve; in most records, active means well fitted curve in the direction sought with a large enough effect; inconclusive means small, poorly fitted or top-dose-only effect, or another doubt; inactive means no such curve, though single readings can be large; an effect the other way counts as inactive or inconclusive.

SMILES	IL-1B inflam inh	SW480 rerep	MCF10A rerep	Gal4-VP16 FLuc	RORgamma inh
O=C(CCNC(=O)N1CC(=O)Nc2ccccc21)NCc1cccc(C(F)(F)F)c1	18	x	x	x	x
Cc1ccc(NC(=O)CSc2ncnc3ccccc23)cc1S(=O)(=O)N1CCCCC1	-95*	0%	u	u	u
Nc1nc2c(F)cccc2s1	28	-5%	-2%	-4%	21%
CCOc1ccc2nc(NC(=O)C3=NN(c4ccccc4)C(=O)CC3)sc2c1	20	2%	u	18%	2.8µM*
C=CCNC(=S)Nc1nc2c(cc1C(=O)OCC)CCCC2	5	-6%	1%	8.9µM*	4µM*
O=C(O)C1CCC[C@@H]2[C@@H]3CC(CN12)[C@@H]1CCCCN1C3 (stereo partly specified)	x	x	x	-1%	-13%
CCOC(=O)c1cccc(C(=O)Oc2ccccc2)n1	19	0%	21µM*	-3%	0%
Brc1ccc(CN2C3=NCCCN3c3ccccc32)cc1	-55*	20%	-1%	1%	15%
COc1ccccc1N(C)S(=O)(=O)c1ccc(C(=O)N(C)Cc2ccc(OC(F)F)cc2)cc1	-25	u	17%	x	x
O=C(Nc1nc2cc3c(cc2s1)OCCO3)c1cccs1	u	24%	2%	u	u
COc1ccccc1Nc1c2c(nc3ccccc13)CCC2	5	15µM*	12µM*	0%	2%
CC(C)(C)OC(=O)N1CCN(C(=O)c2ncn3c2c(=O)[nH]c2ccccc23)CC1	16	x	x	x	x
Cn1c(=O)c2nc(-c3ccccc3)c(-c3ccccc3)nc2n(C)c1=O	-1	-13%	13%	x	x
CC1CC(C)CN(S(=O)(=O)c2ccc(NC(=O)CN3CCCCCC3)cc2)C1 (stereo unspecified)	-53*	3%	u	x	x
CCc1ccccc1O	x	x	x	7%	35%
CCN(CC(=O)Nc1ccc2c(c1)OCO2)Cc1nc2ccccc2c(=O)[nH]1	-4	u	13%	7.1µM*	2.5µM*
Oc1ccc(-c2nc3ccccc3s2)cc1	14	-2%	-1%	u	u
Cc1cc(C(=O)N/N=C/c2ccc[nH]2)no1	-8	-4%	-5%	11µM*	10µM*
CCCN(CCC)Cc1cc(=O)oc2cc(C)c(C)cc12	15	x	x	x	x
COc1ccc(CC(=O)NC2CCCc3ccccc32)cc1 (stereo unspecified)	-13	2%	2%	-12%	16%
C=CCn1c(SCc2nc3ccccc3c(=O)[nH]2)nc2scc(C3CC3)c2c1=O	14	u	21µM*	18%	31%
COc1cccc(OC)c1C(=O)Nc1ccccc1N1CCCCC1	-51*	-5%	1%	6%	u
COC(=O)CC1COc2ccccc2N1S(=O)(=O)c1ccc(OC)cc1 (stereo unspecified)	25	u	15µM*	5%	4%
N#CC(C#N)=Cc1ccc(OCC(=O)N2CCOCC2)cc1	-53*	13%	13%	0%[10 µM]	16%
CN(Cc1ccc(C(F)(F)F)cc1)C(=O)C1CCC(=O)N(C2CC2)C1 (stereo unspecified)	-20	-2%	-2%	-7%	11%
SMILES	IL-1B inflam inh	SW480 rerep	MCF10A rerep	Gal4-VP16 FLuc	RORgamma inh
Cc1cc(C)nc(/N=C(\N)Nc2ccc(S(=O)(=O)Nc3nc(C)cc(C)n3)cc2)n1	x	x	x	-3%	-18%
COc1ccc(CCNC(=S)Nc2cccc(C)c2)cc1	1	-3%	0%	10µM*	7.1µM*
COc1ccc(-c2nc(CSCC(=O)NCc3ccc4c(c3)OCO4)c(C)o2)cc1	18	-7%	1%	13µM*	13µM*
O=C(NC1CCCCCC1)c1ccco1	3	-9%	-3%	0%	-1%
N/C(=N\OC(=O)c1ccc2c(c1)OCO2)c1ccc(Cl)cc1	-17	u	16µM*	-23%	25%
CCc1nnc(NC(=O)CSc2ncc(-c3ccccc3)n2C)s1	18	-2%	14%	u	11µM*
CCOC(=O)N1CCN(C(=O)c2ccc3c(c2)N(C)C(=O)/C(=C\c2ccc(OCC)c(OC)c2)S3)CC1	u	10µM*	u	-21%	13%
COc1ccccc1CCn1c(=O)c(CCc2ccccc2)nc2cncnc21	x	x	x	-7%	-21%
N#Cc1c(-c2ccccc2)c(-c2ccccc2)nn(CC(=O)NNC(=O)Nc2ccccc2)c1=O	42	2.9µM*	0.65µM*	-20%	3%
CC(NC(=O)/C=C/c1ccccc1[N+](=O)[O-])C1CC2CCC1C2 (stereo unspecified)	-16	-5%	26%	3%	-2%
CS(=O)c1ccccc1O (stereo unspecified)	26	-6%	4%	-4%	11µM*
O=C(N/N=C/c1cccs1)c1cc(C2CC2)nc2ccccc12	58	18µM*	8.2µM*	18µM*	10µM*
COc1ccc(Cn2cc(CN3CC(N4CCN(CCN(C)C)CC4)CS3(=O)=O)nn2)cc1 (stereo unspecified)	14	x	x	x	x
COc1ccc(C(=O)/C=C/c2ccc(OC)c(O)c2)c(F)c1	-104*	u	u	u	10µM*
NC(=O)c1cc2c(s1)-c1cc(Cl)ccc1SC2	-5	9%	u	2%	2%
CCN1C(=NCCOC)N[C@@H](CCc2ccccc2)[C@H](C(=O)OC)[C@H]1C	11	3%	-15%	-9%	-10%
CCCN(CC(=O)Nc1ccc(Cl)cc1Cl)C(=O)/C=C/c1ccco1	-24	-4%	9.2µM*	-4%	u
CNC(=S)Nc1ccc(Br)cc1	17	4%	7%	-2%	35µM*
COCCCNC(=S)N(CCO)Cc1cc2cc3c(cc2[nH]c1=O)OCCO3	-16	-69%	0.65µM*	-7%	19%
CCOc1ccc(/C=N/Nc2cc(N3CCOCC3)nc(C)n2)c(O)c1	74	u	u	11µM*	7.1µM*
Cc1cc(NC(=O)C(C)Sc2nnc(NCc3ccco3)s2)no1 (stereo unspecified)	1	u	-8%	x	x
CCC(C)Sc1nnc(CNC(=O)C23CC4CC(CC(C4)C2)C3)n1C1CCCCC1 (stereo unspecified)	u	19%	u	u	11µM*
CCN1CCN(C(c2ccc(C(F)(F)F)cc2)c2ccc3cccnc3c2O)CC1 (stereo unspecified)	-74*	18%	u	1.3µM*	1.1µM*
CCCNC(=O)C(Cc1ccccc1)NC(=O)Cc1ccccc1 (stereo unspecified)	-3	-4%	22%	x	x
CN(Cc1ccccc1F)c1nc(-c2cccs2)nc2ccccc12	-12	u	13µM*	-2%	16%

Screening results: PubChem BioAssay, National Center for Advancing Translational Sciences (NCATS)
